Wee1 stabilizer – blocks degradation of human Wee1 kinase. reporter increase, % at 5 µM. P30291. HeLa Luc-Wee1K328M stability, luciferase luminescence; 100% = proteasome inhibitor MG132 effect. actives 1.2% (n = 220,000). AID 1321;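 active = activation above the mean of all tested compounds plus 3 SD, set per screening run, cut at about 8.8% in these data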;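 also: cells exposed to compound for 20 h before luminescence read; 0% = DMSO alone and 100% = MG132 at 30 µM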
Target sequence (P30291 whole entry K328M): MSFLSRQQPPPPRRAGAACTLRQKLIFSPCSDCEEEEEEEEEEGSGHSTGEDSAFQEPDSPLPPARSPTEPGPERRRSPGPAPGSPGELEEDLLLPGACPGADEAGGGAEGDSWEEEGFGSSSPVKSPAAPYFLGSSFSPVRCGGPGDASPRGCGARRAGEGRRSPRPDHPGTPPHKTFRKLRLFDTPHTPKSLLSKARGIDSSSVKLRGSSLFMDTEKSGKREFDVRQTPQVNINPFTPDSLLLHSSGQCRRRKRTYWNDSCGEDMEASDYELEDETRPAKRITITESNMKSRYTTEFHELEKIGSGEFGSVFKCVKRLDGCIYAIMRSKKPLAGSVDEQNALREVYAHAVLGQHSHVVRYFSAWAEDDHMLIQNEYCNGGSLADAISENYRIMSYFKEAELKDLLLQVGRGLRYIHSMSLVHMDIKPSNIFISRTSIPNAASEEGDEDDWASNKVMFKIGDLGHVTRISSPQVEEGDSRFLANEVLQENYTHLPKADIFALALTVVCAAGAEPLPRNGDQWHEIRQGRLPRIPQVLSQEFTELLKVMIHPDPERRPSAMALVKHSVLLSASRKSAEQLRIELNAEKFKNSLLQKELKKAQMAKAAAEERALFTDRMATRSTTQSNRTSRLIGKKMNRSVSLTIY
APP 5'UTR act – activates APP 5'UTR luciferase reporter; SH-SY5Y APP 5'UTR luciferase reporter, luminescence; zero percent = DMSO vehicle wells; activation, % at 2 µM; actives 1% (n = 190,000); AID 1276;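 active = activation above a set limit, based on mean plus 3 SD of controls, cut at about 140% in these data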
Hsp70 act – switches on Hsp70 transcription. HeLa Hsp70 promoter luciferase reporter, luminescence; scaled: vehicle 0, proteasome-inhibitor control 100%. activation, % at 10 µM. actives 0.04% (n = 200,000). AID 1203;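 active = activation above the mean across all tested compounds plus 3 SD, cutoff set per campaign, cut at about 5.5% in these data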;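 also: 100% = MG132 at 30 µM as the positive control and 0% = DMSO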
NF-kB expr up – compounds increasing NF-kB expression in human neuronal cells | NF-kB reporter expression; active compounds read high | fold change at 12.5 µM | actives 1.6% (n = 190,000) | AID 1239; in the data active = fold change above about 3.3
APP transl inh – APP translation inhibition. SH-SY5Y APP 5'UTR-luciferase reporter, luminescence. inhibition, % at 2 µM. actives 0.82% (n = 190,000). AID 1285;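 active = inhibition above a set limit, derived from the sample mean plus 3 SD, cut at about 45% in these data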
STAT1 act – increases IFN-gamma driven STAT1 reporter signal. NIH 3T3 STAT1-luciferase reporter, luminescence; 100% = IFN-gamma alone, no compound. activation (% of control), % at 5.5 µM. actives 2.6% (n = 200,000). AID 932;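 active = activation above the screen-wide mean activation plus 3 SD, cut at about 130% in these data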;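 also: raw ratio to IFN-gamma control signal so 100% means no change and 0% no light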
* marks the source's active call; other numbers are inactive results; i = inactive; nt = no result given. An excerpt weighted towards active compounds, which were near 4.8% of everything screened.

SMILES	Wee1 stabilizer	APP 5'UTR act	Hsp70 act	NF-kB expr up	APP transl inh	STAT1 act
O=C(c1ccccc1)c1cnc(-c2ccccc2)s1	10.1*	156.8*	0.2	9.91*	-156.8	130.0*
CCOc1ccc(-c2c(C)n([O-])c3c([n+]2=O)CCCCC3)cc1	8.9*	6.2	-0.1	1.06	-6.2	103.9
O=C(N/N=C/c1ccccc1Cl)c1[nH]c2ccc(Br)cc2c1-c1ccccc1	11.5*	-95.9	0.2	4.06*	95.9*	103.6
Cc1cc(C)c(S(C)(=O)=O)c(Oc2cccc(Cl)c2)n1	-1.8	nt	-0.2	0.86	nt	91.1
CC(C)(C)c1ccc(S(=O)(=O)CCc2ccccn2)cc1	1.1	12.3	0.2	1.72	-12.3	128.9*
Cc1cc(C(=O)CSc2nnnn2-c2ccc(Cl)cc2)c(C)n1CC1CCCO1 (configuration not stated)	-1.1	4.4	-0.1	1.12	-4.4	102.0
CCn1c(C)nc2cc(C(=O)OC)ccc21	-1.4	1.7	-0.1	1.31	-1.7	110.2
CC(=O)c1sc(NC(=O)c2cccc(C)c2)nc1C	-3.7	123.9	0.6	5.55*	-123.9	131.0*
O=C(NCCN1CCN(Cc2ccccc2)CC1)Nc1cc(Cl)cc(Cl)c1	0.1	nt	nt	nt	nt	nt
CCSc1ncc(/C=N/Nc2ccc(Cl)cc2)n1C	0.2	69.8	0.2	5.67*	-69.8	160.3*
COc1ccc(OCC(=O)Nc2ccccc2C(=O)N2CCCC2)cc1	-0.4	7.9	-0.1	0.87	-7.9	101.1
CNC(=O)CCCc1nc(-c2ccccc2Cl)no1	0.0	6.6	-0.3	1.09	-6.6	104.2
O=C(NCCSc1ccccc1)c1ccccc1Cl	7.6	99.5	-0.2	4.71*	-99.5	140.8*
CCC(=O)NC(=S)Nc1ccc(NC(=O)c2ccco2)cc1	-1.2	13.1	-0.1	1.58	-13.1	120.3
CCn1c(O)c(C=Nc2ccccc2)sc1=O	-0.9	20.5	-0.2	1.58	-20.5	130.1*
Cc1nn2cc(-c3ncc(C(F)(F)F)cc3Cl)cnc2c1Br	0.4	504.7*	-0.3	0.92	i	128.8*
O=C1c2ccccc2C(=O)N1Cc1ccco1	-1.7	10.9	-0.2	1.21	-10.9	97.4
NS(=O)(=O)c1ccc(NC(=O)CN2C(=O)CCC2=O)cc1	-1.8	nt	nt	nt	nt	nt
N#Cc1ccc(NC(=O)COC(=O)CCc2nc3ccccc3c(=O)[nH]2)cc1	9.7*	nt	nt	nt	nt	nt
CC(C)=NOC(=O)c1c(C)noc1-c1snnc1C	0.6	nt	nt	nt	nt	nt
CN(Cc1cnn(C)c1)C(=O)c1ccc(OC2CCN(CCc3ccccc3)CC2)cc1	3.8	3.4	-0.2	0.98	-3.4	103.2
CCCC(=O)Nc1nc(C)c(-c2csc(Nc3cc(OC)ccc3OC)n2)s1	-2.7	2.2	-0.1	0.88	-2.2	111.0
COc1cc(C(=O)N2CCN(c3cccc(C)c3C)CC2)cc(OC)c1OC	-3.1	-94.6	0.3	2.11	94.6*	99.0
COc1cccc(C(=O)Nc2ccccc2N2CCOCC2)c1	-2.2	nt	-0.1	1.07	7.2	92.7
O=C(NC(=S)Nc1nc2c(s1)CCCC2)c1ccccc1	0.4	191.2*	-0.1	1.6	-191.2	121.1
SMILES	Wee1 stabilizer	APP 5'UTR act	Hsp70 act	NF-kB expr up	APP transl inh	STAT1 act
Cc1cccc(NC(=O)COC(=O)c2cc3ccccc3oc2=O)c1	8.9*	0.5	0.2	1.09	-0.5	109.7
CCOC(=O)c1c(C)[nH]c(=S)c(C#N)c1-c1ccc(Cl)cc1	1.8	-0.8	-0.4	1.12	0.8	100.7
Cc1ccc(C(=O)CSc2nnc(N)s2)c(C)c1	7.7	67.1	0.0	1.84	-67.1	136.9*
O=C(Nc1ccc(Cl)cc1)c1cccs1	1.3	101.2	0.2	2.44	-101.2	107.8
CC(=C/c1ccco1)/C=N/N1CCN(c2ccccc2)CC1	5.4	65.7	-0.2	3.85*	-65.7	128.4
c1ccc(-c2cn3nc4c(nc3n2)CCCC4)cc1	-0.6	148.5*	0.6	2.38	-148.5	51.9

Source: PubChem BioAssay (several laboratories)
